{
  "source": "paper PMC12820563",
  "about": "“FoxP3 forms a head-to-head dimer in vivo and stabilizes its multimerization on adjacent microsatellites”",
  "note": "Whole data set: some 16,000 sequences, median “rpm ratio (pull-down/input)” near 0.5, cut for the highest 2% near 5.5. What follows is part of a selection rich in the highest values, with near analogues and random picks from the rest.",
  "data": [
    {"biological_target": "T1, MBP-FoxP3dN (Mus musculus, UniProt Q99JB6 188-423)", "T1 sequence": "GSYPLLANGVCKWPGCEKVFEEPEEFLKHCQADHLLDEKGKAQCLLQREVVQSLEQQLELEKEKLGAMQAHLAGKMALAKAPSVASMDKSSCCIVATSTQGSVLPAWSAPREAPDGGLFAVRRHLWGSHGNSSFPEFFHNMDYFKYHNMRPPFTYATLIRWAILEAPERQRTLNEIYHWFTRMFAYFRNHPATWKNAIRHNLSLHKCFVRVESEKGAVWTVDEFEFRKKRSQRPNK", "experiment": "PD-seq (MBP pull-down with sequencing); 20 mM Tris-HCl pH 7.5, 100 mM NaCl, 1.5 mM MgCl2, 0.4 uM protein, 0.1 uM dsDNA library, 30 min, room temperature, amylose pull-down; high values mean tight binding", "settings": "protein: recombinant; tags: His6-MBP; chain copies: 2; dsDNA, one strand shown", "procedure,_shortened": "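Amylose resin was used to capture complexes formed during 30 min at room temperature in Tris pH 7.5 buffer with NaCl and MgCl2 between 0.4 µM His6-MBP-tagged mouse FoxP3 or FoxP1 fragment lacking the N-terminus, expressed in E. coli, and 0.1 µM Klenow-filled double-stranded degenerate DNA library. After three washes, the DNA was released with proteinase K, barcoded by PCR and sequenced on Illumina. Binding is pooled-replicate reads-per-million enrichment, pull-down over input.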", "values": [
      {"sequence": "GATGATTGTTCTCCCAGCTGATGAATTCAACAACTCGAGTAAACAAATTTTCCTAATCTTTCTGTTCAAGCGCCATCTAC", "binding signal": "0.576 RPM ratio (pull-down/input)"},
      {"sequence": "GATGATTGTTCTCCCAGCTGATGAATTGCATCAATCGAGTAAACAAATTTTCCTAATCTTTCTGTTCAAGCGCCATCTAC", "binding signal": "3.31 RPM ratio (pull-down/input)"},
      {"sequence": "GATGATTGTTCTCCCAGCTGATGAATTGCATCTTTCGAGTAAACAAATTTTCCTAATCTTTCTGTTCAAGCGCCATCTAC", "binding signal": "5.4 RPM ratio (pull-down/input)"},
      {"sequence": "GATGATTGTTCTCCCAGCTGATGAATTATTTGACTCGAGTAAACAAATTTTCCTAATCTTTCTGTTCAAGCGCCATCTAC", "binding signal": "0.481 RPM ratio (pull-down/input)"},
      {"sequence": "GATGATTGTTCTCCCAGCTGATGAATTTCGAACCTCGAGTAAACAAATTTTCCTAATCTTTCTGTTCAAGCGCCATCTAC", "binding signal": "0.301 RPM ratio (pull-down/input)"},
      {"sequence": "GATGATTGTTCTCCCAGCTGATGAATTATTTGTCTCGAGTAAACAAATTTTCCTAATCTTTCTGTTCAAGCGCCATCTAC", "binding signal": "2.46 RPM ratio (pull-down/input)"},
      {"sequence": "GATGATTGTTCTCCCAGCTGATGAATTGTGCCATTCGAGTAAACAAATTTTCCTAATCTTTCTGTTCAAGCGCCATCTAC", "binding signal": "6.37 RPM ratio (pull-down/input)"},
      {"sequence": "GATGATTGTTCTCCCAGCTGATGAATTTCTTAGCTCGAGTAAACAAATTTTCCTAATCTTTCTGTTCAAGCGCCATCTAC", "binding signal": "0.342 RPM ratio (pull-down/input)"},
      {"sequence": "GATGATTGTTCTCCCAGCTGATGAATTTTCCGCATCGAGTAAACAAATTTTCCTAATCTTTCTGTTCAAGCGCCATCTAC", "binding signal": "1.07 RPM ratio (pull-down/input)"},
      {"sequence": "GATGATTGTTCTCCCAGCTGATGAATTTTGTGTTTCGAGTAAACAAATTTTCCTAATCTTTCTGTTCAAGCGCCATCTAC", "binding signal": "5.3 RPM ratio (pull-down/input)"},
      {"sequence": "GATGATTGTTCTCCCAGCTGATGAATTGGGCATCTCGAGTAAACAAATTTTCCTAATCTTTCTGTTCAAGCGCCATCTAC", "binding signal": "6.41 RPM ratio (pull-down/input)"},
      {"sequence": "GATGATTGTTCTCCCAGCTGATGAATTTAAGGCATCGAGTAAACAAATTTTCCTAATCTTTCTGTTCAAGCGCCATCTAC", "binding signal": "0.732 RPM ratio (pull-down/input)"},
      {"sequence": "GATGATTGTTCTCCCAGCTGATGAATTTTGTGCATCGAGTAAACAAATTTTCCTAATCTTTCTGTTCAAGCGCCATCTAC", "binding signal": "2.27 RPM ratio (pull-down/input)"},
      {"sequence": "GATGATTGTTCTCCCAGCTGATGAATTTTTGTGCTCGAGTAAACAAATTTTCCTAATCTTTCTGTTCAAGCGCCATCTAC", "binding signal": "0.442 RPM ratio (pull-down/input)"},
      {"sequence": "GATGATTGTTCTCCCAGCTGATGAATTCTCAGCTTCGAGTAAACAAATTTTCCTAATCTTTCTGTTCAAGCGCCATCTAC", "binding signal": "0.293 RPM ratio (pull-down/input)"},
      {"sequence": "GATGATTGTTCTCCCAGCTGATGAATTTTCTGTGTCGAGTAAACAAATTTTCCTAATCTTTCTGTTCAAGCGCCATCTAC", "binding signal": "0.415 RPM ratio (pull-down/input)"},
      {"sequence": "GATGATTGTTCTCCCAGCTGATGAATTAAGACGGTCGAGTAAACAAATTTTCCTAATCTTTCTGTTCAAGCGCCATCTAC", "binding signal": "0.236 RPM ratio (pull-down/input)"},
      {"sequence": "GATGATTGTTCTCCCAGCTGATGAATTGGTTTCCTCGAGTAAACAAATTTTCCTAATCTTTCTGTTCAAGCGCCATCTAC", "binding signal": "1.54 RPM ratio (pull-down/input)"},
      {"sequence": "GATGATTGTTCTCCCAGCTGATGAATTTCTTTGCTCGAGTAAACAAATTTTCCTAATCTTTCTGTTCAAGCGCCATCTAC", "binding signal": "1.5 RPM ratio (pull-down/input)"},
      {"sequence": "GATGATTGTTCTCCCAGCTGATGAATTCGCCATGTCGAGTAAACAAATTTTCCTAATCTTTCTGTTCAAGCGCCATCTAC", "binding signal": "0.854 RPM ratio (pull-down/input)"},
      {"sequence": "GATGATTGTTCTCCCAGCTGATGAATTTTGCGTATCGAGTAAACAAATTTTCCTAATCTTTCTGTTCAAGCGCCATCTAC", "binding signal": "3.74 RPM ratio (pull-down/input)"},
      {"sequence": "GATGATTGTTCTCCCAGCTGATGAATTGAAGTCTTCGAGTAAACAAATTTTCCTAATCTTTCTGTTCAAGCGCCATCTAC", "binding signal": "0.312 RPM ratio (pull-down/input)"},
      {"sequence": "GATGATTGTTCTCCCAGCTGATGAATTGTCTGTATCGAGTAAACAAATTTTCCTAATCTTTCTGTTCAAGCGCCATCTAC", "binding signal": "0.624 RPM ratio (pull-down/input)"},
      {"sequence": "GATGATTGTTCTCCCAGCTGATGAATTGGTCTCTTCGAGTAAACAAATTTTCCTAATCTTTCTGTTCAAGCGCCATCTAC", "binding signal": "0.388 RPM ratio (pull-down/input)"},
      {"sequence": "GATGATTGTTCTCCCAGCTGATGAATTTGATTGGTCGAGTAAACAAATTTTCCTAATCTTTCTGTTCAAGCGCCATCTAC", "binding signal": "5.03 RPM ratio (pull-down/input)"},
      {"sequence": "GATGATTGTTCTCCCAGCTGATGAATTCAATAGCTCGAGTAAACAAATTTTCCTAATCTTTCTGTTCAAGCGCCATCTAC", "binding signal": "0.877 RPM ratio (pull-down/input)"},
      {"sequence": "GATGATTGTTCTCCCAGCTGATGAATTTAGAGGCTCGAGTAAACAAATTTTCCTAATCTTTCTGTTCAAGCGCCATCTAC", "binding signal": "0.583 RPM ratio (pull-down/input)"},
      {"sequence": "GATGATTGTTCTCCCAGCTGATGAATTTTGCATGTCGAGTAAACAAATTTTCCTAATCTTTCTGTTCAAGCGCCATCTAC", "binding signal": "6.69 RPM ratio (pull-down/input)"},
      {"sequence": "GATGATTGTTCTCCCAGCTGATGAATTGGGAGATTCGAGTAAACAAATTTTCCTAATCTTTCTGTTCAAGCGCCATCTAC", "binding signal": "0.372 RPM ratio (pull-down/input)"},
      {"sequence": "GATGATTGTTCTCCCAGCTGATGAATTTTGCGTCTCGAGTAAACAAATTTTCCTAATCTTTCTGTTCAAGCGCCATCTAC", "binding signal": "5.4 RPM ratio (pull-down/input)"},
      {"sequence": "GATGATTGTTCTCCCAGCTGATGAATTACCAGGCTCGAGTAAACAAATTTTCCTAATCTTTCTGTTCAAGCGCCATCTAC", "binding signal": "0.357 RPM ratio (pull-down/input)"}
    ]}
  ]
}
